Assay results reported in PubChem BioAssay (EPA / NIEHS).
Inconclusive results are not listed. The source made the active and inactive calls. The calls were made as follows, unless noted: active = hit-call score of the fitted dose curve at least 0.9, where 1 is the maximum; inactive = score below 0.9.

Columns and labels:
[1] = ATG_TAL_CIS: Attagene CIS-FACTORIAL HepG2 Assay for human TAL Basal Promoter (AID 2282966); conditions: HepG2 Attagene cis-factorial TAL promoter reporter; actives raise or lower the signal;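 also: background control endpoint measuring basal TAL promoter reporter mRNA not a specific factor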
In short: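 Background-control endpoint: basal TAL promoter reporter transcripts in transiently transfected HepG2, measured 24 h after dosing. Read-out by RT-PCR with fluorescent primer extension and capillary electrophoresis; gain or loss of signal fitted relative to DMSO.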

[2] = ATG_TGFb_CIS: Attagene CIS-FACTORIAL HepG2 Assay for human Transforming Growth Factor (TGF) (AID 2282967); conditions: HepG2 Attagene CIS TGFb reporter, mRNA transcription; actives raise or lower the signal
In short: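 Multiplexed cis-reporter HepG2 system, 24 h treatment; mRNA induction read by fluorescence after RT-PCR and CE; DMSO negative control, bidirectional curve fitting.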

[3] = ATG_VDRE_CIS: Attagene CIS-FACTORIAL HepG2 Assay for human Vitamin D Receptor Element (VDRE) (AID 2282968); conditions: HepG2 VDRE cis-reporter transcription, actives raise or lower the signal
In short: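 Steps: transfect HepG2 with multiple reporter transcription units; dose chemicals 24 h; isolate RNA; RT-PCR; label with 6-FAM primer extension; HpaI digest; capillary electrophoresis. Curves fitted both directions against DMSO.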

[4] = target: Nuclear receptor subfamily 1 group I member 3 (Homo sapiens) (UniProt Q14994); assay: ATG_CAR_TRANS: Attagene TRANS-FACTORIAL HepG2 Assay for human Constitutive Androstane Receptor (CAR) (AID 2282969; active = hit-call score of the fitted dose curve at least 0.9, where 1 is the maximum;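 also: activators raise reporter mRNA above DMSO so AC50 marks induction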); conditions: HepG2 Attagene TRANS-FACTORIAL CAR reporter
Chain of Nuclear receptor subfamily 1 group I member 3 (Homo sapiens) (Q14994 whole entry, looked up, the tested form may be a part): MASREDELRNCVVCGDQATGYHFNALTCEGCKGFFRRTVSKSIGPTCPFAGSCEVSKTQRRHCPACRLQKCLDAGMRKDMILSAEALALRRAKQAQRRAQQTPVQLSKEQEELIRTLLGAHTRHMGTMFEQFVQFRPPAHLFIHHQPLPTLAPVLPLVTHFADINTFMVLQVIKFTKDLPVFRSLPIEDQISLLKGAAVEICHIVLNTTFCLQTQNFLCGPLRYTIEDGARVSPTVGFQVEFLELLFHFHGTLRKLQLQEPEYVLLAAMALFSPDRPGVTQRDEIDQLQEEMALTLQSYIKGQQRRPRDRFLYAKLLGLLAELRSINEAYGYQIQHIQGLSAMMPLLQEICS
In short: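 Steps: transient transfection of HepG2 with multiple GAL4-UAS reporter units; 24 h compound incubation; RNA isolation, RT-PCR, 6-FAM primer extension, HpaI digest; capillary electrophoresis. Gain-of-signal relative to DMSO negative control.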

[5] = target: Estrogen receptor (Homo sapiens) (UniProt P03372); assay: ATG_ERa_TRANS: Attagene TRANS-FACTORIAL HepG2 Assay for human Estrogen Receptor alpha (ERa) (AID 2282970; active = hit-call score of the fitted dose curve at least 0.9, where 1 is the maximum); conditions: HepG2 Attagene TRANS ERa GAL4 reporter, mRNA
Chain of Estrogen receptor (Homo sapiens) (P03372 whole entry, looked up, the tested form may be a part): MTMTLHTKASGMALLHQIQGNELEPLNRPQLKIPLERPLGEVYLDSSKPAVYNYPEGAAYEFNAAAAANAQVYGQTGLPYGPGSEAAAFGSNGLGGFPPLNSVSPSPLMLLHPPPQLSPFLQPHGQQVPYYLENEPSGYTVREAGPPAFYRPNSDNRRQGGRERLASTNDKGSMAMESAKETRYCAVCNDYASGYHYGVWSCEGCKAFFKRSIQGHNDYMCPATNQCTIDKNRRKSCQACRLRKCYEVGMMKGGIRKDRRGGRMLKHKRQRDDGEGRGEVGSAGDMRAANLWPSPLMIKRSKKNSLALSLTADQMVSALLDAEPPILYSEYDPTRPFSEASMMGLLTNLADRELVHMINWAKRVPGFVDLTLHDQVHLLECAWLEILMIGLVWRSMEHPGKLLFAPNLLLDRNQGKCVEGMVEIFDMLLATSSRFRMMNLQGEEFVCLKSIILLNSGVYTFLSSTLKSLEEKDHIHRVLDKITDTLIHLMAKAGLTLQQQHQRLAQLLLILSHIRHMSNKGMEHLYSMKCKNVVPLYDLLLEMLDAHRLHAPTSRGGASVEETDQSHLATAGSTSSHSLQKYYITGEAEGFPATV
In short: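 Reporter transcripts were measured 24 h after dosing by RT-PCR with fluorescent primer extension and capillary electrophoresis. The system is transiently transfected HepG2 expressing exogenous NR-Gal4 chimeras driving GAL4-UAS reporters; DMSO is the baseline.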

[6] = target: Steroid hormone receptor ERR1 (Homo sapiens) (UniProt P11474); assay: ATG_ERRa_TRANS: Attagene TRANS-FACTORIAL HepG2 Assay for human Estrogen-Related Receptor alpha (ERRa) (AID 2282971; active = hit-call score of the fitted dose curve at least 0.9, where 1 is the maximum); conditions: HepG2 Attagene TRANS reporter, ERRa transactivation
Chain of Steroid hormone receptor ERR1 (Homo sapiens) (P11474 whole entry, looked up, the tested form may be a part): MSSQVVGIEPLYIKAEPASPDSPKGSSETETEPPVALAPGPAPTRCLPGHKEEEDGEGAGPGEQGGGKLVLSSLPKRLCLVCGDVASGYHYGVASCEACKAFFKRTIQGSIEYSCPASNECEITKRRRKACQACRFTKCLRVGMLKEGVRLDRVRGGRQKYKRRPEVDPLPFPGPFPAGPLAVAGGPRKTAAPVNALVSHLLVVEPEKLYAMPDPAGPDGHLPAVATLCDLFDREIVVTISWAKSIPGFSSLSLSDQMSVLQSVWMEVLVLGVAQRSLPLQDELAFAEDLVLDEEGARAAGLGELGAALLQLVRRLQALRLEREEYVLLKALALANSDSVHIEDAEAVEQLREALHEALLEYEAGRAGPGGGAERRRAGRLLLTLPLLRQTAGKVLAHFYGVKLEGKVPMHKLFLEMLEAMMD
In short: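 Reporter transcripts from ERRa-Gal4 chimera activity measured in transiently transfected human HepG2 cells 24 hours after dosing, using RT-PCR with 6-FAM primer extension, HpaI digestion and capillary electrophoresis; DMSO is baseline.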

[7] = target: X-box-binding protein 1 (Homo sapiens) (UniProt P17861); assay: ATG_Xbp1_CIS: Attagene CIS-FACTORIAL HepG2 Assay for human X-box Binding Protein 1 (XBP1) (AID 2282972); conditions: HepG2 XBP1 cis-element reporter, Attagene multiplex; actives raise or lower the signal
Chain of X-box-binding protein 1 (Homo sapiens) (P17861 whole entry, looked up): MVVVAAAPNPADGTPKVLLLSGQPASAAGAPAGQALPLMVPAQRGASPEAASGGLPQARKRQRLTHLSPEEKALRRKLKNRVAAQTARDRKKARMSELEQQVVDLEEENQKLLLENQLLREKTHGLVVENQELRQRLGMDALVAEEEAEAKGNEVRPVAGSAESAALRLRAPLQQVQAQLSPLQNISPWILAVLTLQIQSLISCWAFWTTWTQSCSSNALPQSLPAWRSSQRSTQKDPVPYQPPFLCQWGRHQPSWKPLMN
In short: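 Changes in reporter transcript abundance, read by RT-PCR and capillary electrophoresis, reflect endogenous transcription factor activity. Transfected HepG2 cells received compound for 24 hours; DMSO defined baseline for bidirectional analysis.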

[8] = ATG_GAL4_TRANS: Attagene TRANS-FACTORIAL HepG2 Assay for GAL4 (Internal Marker) (AID 2282976; active = hit-call score of the fitted dose curve at least 0.9, where 1 is the maximum); conditions: HepG2 Attagene TRANS GAL4 internal marker reporter
In short: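 In transfected human HepG2 liver cells dosed 24 h, GAL4 reporter mRNA serves as a baseline marker. Detection by RT-PCR with fluorescent capillary electrophoresis, activity fitted upward relative to DMSO.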

[9] = target: Estrogen-related receptor gamma (Homo sapiens) (UniProt P62508); assay: ATG_ERRg_TRANS: Attagene TRANS-FACTORIAL HepG2 Assay for human Estrogen-Related Receptor gamma (ERRg) (AID 2282977; active = hit-call score of the fitted dose curve at least 0.9, where 1 is the maximum;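 also: hits increase reporter signal over DMSO so potencies reflect activators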); conditions: HepG2 Attagene TRANS reporter, ERRg transactivation
Chain of Estrogen-related receptor gamma (Homo sapiens) (P62508 whole entry, looked up, the tested form may be a part): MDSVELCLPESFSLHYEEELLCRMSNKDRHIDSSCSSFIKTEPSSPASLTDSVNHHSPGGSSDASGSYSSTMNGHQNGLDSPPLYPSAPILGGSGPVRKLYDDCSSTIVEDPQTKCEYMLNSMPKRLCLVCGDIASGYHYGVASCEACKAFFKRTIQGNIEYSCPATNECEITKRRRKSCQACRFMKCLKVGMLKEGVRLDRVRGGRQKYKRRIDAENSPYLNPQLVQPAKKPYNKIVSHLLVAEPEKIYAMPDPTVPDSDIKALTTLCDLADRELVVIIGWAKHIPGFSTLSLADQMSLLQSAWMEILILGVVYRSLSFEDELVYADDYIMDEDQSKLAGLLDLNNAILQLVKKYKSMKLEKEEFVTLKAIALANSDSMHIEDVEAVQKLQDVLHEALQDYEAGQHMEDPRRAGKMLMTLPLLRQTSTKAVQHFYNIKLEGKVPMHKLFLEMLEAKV
In short: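 Exogenous NR-Gal4 chimera activity measured as reporter transcript induction after 24 h in transiently transfected HepG2 cells. RNA reverse-transcribed, PCR-amplified, 6-FAM-labelled and resolved by capillary electrophoresis; increase over DMSO baseline.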

[10] = ATG_M_19_TRANS: Attagene TRANS-FACTORIAL HepG2 Assay for M19 Transcription Factor (Internal Marker) (AID 2282974; active = hit-call score of the fitted dose curve at least 0.9, where 1 is the maximum); conditions: HepG2 Attagene TRANS-FACTORIAL M19 internal marker reporter
In short: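 Background-control readout: after 24 h chemical exposure of transfected HepG2 carrying GAL4-driven reporter units, RNA was reverse-transcribed, amplified, fluorescently labeled and sized by capillary electrophoresis; gain-of-signal fit against DMSO.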

Measured: AC50

CCCCC(CC)C(=O)OCCOCCOCCOC(=O)C(CC)CCCC (stereo unspecified)
active: [3] 65.8 µM
not listed: [9] | [10]
inactive: all other assays above

NC(=O)N(O)[C@@H]1COc2cc(OCc3ccccc3)ccc21
not listed: [6] | [9] | [10]
inactive: all other assays above

O=C(O)c1cccc(C[C@@H]2COc3ccc(OCc4nc5cc(F)ccc5s4)cc3[C@@H]2O)c1
inactive: [1] | [2] | [3] | [4] | [5]
active: [7] 160 µM

FC(F)(F)COC(OCC(F)(F)F)OCC(F)(F)F
not listed: [10]
inactive: all other assays above

OCC(CO)(CO)CO
inactive: [1] | [2] | [3] | [4] | [5] | [7]

C[Si](C)(C)C(F)(F)C(F)(F)C(F)(F)F
not listed: [10]
inactive: all other assays above

CCc1ccc(O)c(C(C)(C)C)c1
inactive: [10]

CCCCCCCC/C=C\CCCCCCCC(=O)OC[C@@H](O)[C@H]1OC[C@H](O)[C@H]1O
inactive: [10]

CC(=O)c1ccccc1
not listed: [3] | [6] | [9]
inactive: all other assays above

CCCCCCCC1CCC(=O)O1 (stereo unspecified)
inactive: [1] | [2] | [4] | [5] | [7] | [10]

COc1cc2c(c(OC)c1OC)-c1ccc(OC)c(=O)cc1[C@@H](NC(C)=O)CC2
inactive: [1] | [2] | [3] | [7]

O=C(O)[C@H](O)[C@@H](O)C(=O)O
inactive: [1] | [2] | [6] | [7] | [8]

O=C(N[C@H](CO)[C@H](O)c1ccc([N+](=O)[O-])cc1)C(Cl)Cl
inactive: [1] | [2] | [4] | [5] | [7] | [8]

Cn1c(=O)c2[nH]cnc2n(C)c1=O
inactive: [1] | [2] | [5] | [7]

c1ccc(C(O[C@@H]2CCCN(CCc3ccc4c(c3)OCO4)C2)c2ccccc2)cc1
inactive: [1] | [2]
active: [5] 1.76 µM | [7] 20.9 µM

CC1(C)C(=O)N(Cl)C(=O)N1Cl
inactive: [1] | [2] | [3] | [7]

CCCCN1C(=O)[C@@H]([C@H](O)C2CCCCC2)NC(=O)C12CCN(Cc1ccc(Oc3ccc(C(=O)O)cc3)cc1)CC2
active: [1] 21.9 µM
inactive: [2] | [5] | [7] | [8]

c1ccc2ncccc2c1
inactive: [1] | [2] | [5] | [7]

Cn1cc[nH]c1=S
inactive: [1] | [2] | [3] | [7] | [8]

C=CN1CCCC1=O
inactive: [1] | [2] | [4] | [5] | [7]

CCc1cccc(CC)c1N
inactive: [1] | [2] | [4] | [5] | [7] | [8]

CC(C)C(=O)Nc1ccc([N+](=O)[O-])c(C(F)(F)F)c1
inactive: [1] | [2] | [5] | [9]
active: [7] 27 µM

O=C(O)c1ccc2c(c1)nc(C(=O)NC1CCN(C3CC3)CC1)n2Cc1cc(-c2ccc(Cl)s2)on1
inactive: [1] | [2] | [5] | [7] | [8]

Cc1ncc([C@@H](CCCCCCc2ccc3c(n2)NCCC3)CC(=O)O)cn1
inactive: [1] | [2] | [3] | [7] | [8]

OC[C@H]1O[C@@](CO)(O[C@H]2O[C@H](CO)[C@@H](O)[C@H](O)[C@H]2O)[C@@H](O)[C@@H]1O
inactive: [1] | [2] | [7] | [9]

NC(N)=O
inactive: [1] | [2] | [7] | [8]

CCCc1ccccc1
inactive: [1] | [2] | [3] | [7] | [8]

CC(C)CCCCCCOC(=O)C1CCCCC1C(=O)OCCCCCCC(C)C (stereo unspecified)
inactive: [1] | [2] | [3] | [7]

CC[C@H](C)C(=O)O[C@H]1C[C@H](O)C=C2C=C[C@H](C)[C@H](CC[C@@H](O)C[C@@H](O)CC(=O)O)[C@H]21
inactive: [1] | [2] | [3] | [7] | [8]

CCCCOC(=O)c1ccccc1
inactive: [1] | [2] | [3] | [7]

O=c1[nH]cnc2c1ncn2[C@H]1CC[C@@H](CO)O1
inactive: [1] | [2] | [4] | [7] | [9]

O=C(O)c1cccc(C(=O)O)c1
inactive: [1] | [2] | [7] | [8]

OC[C@H]1O[C@@H]2O[C@H]3[C@H](O)[C@@H](O)[C@@H](O[C@H]4[C@H](O)[C@@H](O)[C@@H](O[C@H]5[C@H](O)[C@@H](O)[C@@H](O[C@H]6[C@H](O)[C@@H](O)[C@@H](O[C@H]7[C@H](O)[C@@H](O)[C@@H](O[C@H]1[C@H](O)[C@H]2O)O[C@@H]7CO)O[C@@H]6CO)O[C@@H]5CO)O[C@@H]4CO)O[C@@H]3CO
inactive: [1] | [2] | [3] | [7]

NC(=O)N1c2ccccc2C=Cc2ccccc21
inactive: [1] | [2] | [5] | [7] | [8]

O=S1(=O)CCCO1
inactive: [1] | [2] | [3] | [7] | [8]

CCOC(N)=O
inactive: [1] | [2] | [5] | [7] | [8]
